HT1080 IDH1KD tx – qHTS for induction of synthetic lethality in tumor cells producing 2HG: qHTS for the HT-1080-IDH1KD cell line; Potency, µM (highest dose often 46.1 µM), inactives show at the highest dose activity, negative = toxicity, actives largely listed as cytotoxic; AID 686971, 2013; 360,000 compounds, 2% hits; HT-1080 IDH1 knockdown viability, ATP luminescence, 48 h;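 also: potency is read from the fitted curve at half-maximal effect; 0% = DMSO wells and -100% = cell-free medium wells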
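Cytotoxicity counter-line: IDH1KD HT-1080, 48 h, CellTiter-Glo. Curves classed by r2, magnitude and activity.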
TDP1 cell noCPT – qHTS for Inhibitors of human tyrosyl-DNA phosphodiesterase 1 (TDP1): qHTS in cells in absence of CPT. DT40 Tdp1-/- hTDP1 cells, no CPT, ATP luminescence, 48 h. Potency, µM (doses to about 46.2 µM), inactives show top-dose activity change, negative = growth inhibition, hits mostly inhibitors. 420,000 compounds, 15% hits. AID 686978, 2013; also: potency is read from the fitted curve at half-maximal effect; nearly all actives have a fitted effect of over 55% in size
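No-CPT arm: Tdp1-/-;hTDP1 DT40 cells (400/well) plus compounds, incubated ≥48 hr at 37 °C. Readout CellTiter-Glo luminescence.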
HT1080NT lethal – qHTS for induction of synthetic lethality in tumor cells producing 2HG: qHTS for the HT-1080-NT fibrosarcoma cell line; HT-1080-NT fibrosarcoma viability, CellTiter-Glo ATP luminescence, 48 h; Potency, µM (doses to about 46.1 µM), for inactives: top-dose activity, negative = less viability, actives largely listed as cytotoxic; 360,000 compounds, 1.6% hits; AID 686970, 2013;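 also: NT is the 2HG producing partner of a matched IDH1 knockdown line; potency is read from the fitted curve at half-maximal effect; 0% = DMSO-treated cells and -100% = media-only wells without cells; nearly all actives have a fitted effect of over 55% in size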
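Toxicity toward the 2HG-producing NT line was scored as %Activity, normalised to DMSO and no-cell wells, from CellTiter-Glo luminescence after 48 hours' treatment.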
IL-1B inflam inh – qHTS for Inhibitors of Inflammasome Signaling: IL-1-beta AlphaLISA Primary Screen. THP-1 LPS/ATP IL-1B secretion, AlphaLISA, 16 h; hits give low values. 360,000 compounds, 4.7% hits. activity change, % at 57.5 µM; in the data active = activity change below about -50%; inconclusive = mostly about -30% to -49%
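THP-1 cells pretreated 1 hr with compounds (up to 57.5 uM final), then stimulated with LPS (250 ng/mL final) plus ATP (1.25 mM final); secreted IL-1B measured by AlphaLISA after 16 hr, decreased signal indicating inhibition.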
ELG1 DNA repair – qHTS screen for small molecules that inhibit ELG1-dependent DNA repair in human embryonic kidney (HEK293T) cells expressing luciferase-tagged ELG1 | HEK293T ELG1-luciferase reporter, luminescence, 16 h; DNA damage induced by 5-fluorouridine | Potency, µM (series often up to 46.1 µM), without a hit: at the top dose activity change, negative = inhibition, hits mostly inhibitors | 330,000 compounds, 2.3% hits | AID 504467, 2011; also: potency is read from the fitted curve at half-maximal effect; nearly all actives have a fitted effect of over 55% in size
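Quantitative HTS, concentration-response format. 2,000 cells/well co-treated with 5-fluorouridine and compound, 16 hr in 5% CO2 at 37 °C; ONE-Glo luminescence read after 30 min.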
DT40 TDP1 CPT – qHTS for Inhibitors of human tyrosyl-DNA phosphodiesterase 1 (TDP1): qHTS in cells in presence of CPT; chicken DT40 Tdp1-/-;hTDP1 cells + 20 nM CPT, ATP luminescence, 48 h; Potency, µM (highest dose often 46.2 µM), for the others: at the highest dose activity change, negative = growth inhibition, hits mostly inhibitors; 420,000 compounds, 12% hits; AID 686979, 2013; also: potency is read from the fitted curve at half-maximal effect; nearly all actives have a fitted effect of over 55% in size
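Cell growth measured by CellTiter-Glo luminescence after a minimum 48 h, 37 C compound exposure with 20 nM CPT in Tdp1-knockout DT40 cells stably expressing hTDP1, seeded 400/well; qHTS titration format.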
* marks the source's active call; other numbers are inactive results; i = inactive; u = inconclusive; x = no result shown; [ ] = dose if it differs, or a comment. This is a sample that favours compounds with a hit; in the whole collection about 19% have one here. Unless noted, calls follow the shape of the dose curve; as a rule, active = well fitted curve in the direction sought with a large enough effect; inconclusive = small, poorly fitted or top-dose-only effect, or another doubt; inactive = no such curve, though single readings can be large; an effect the other way counts as inactive or inconclusive. Unless noted, % is scaled to controls: 0 for no effect and ±100 for the full control effect.

SMILES	HT1080 IDH1KD tx	TDP1 cell noCPT	HT1080NT lethal	IL-1B inflam inh	ELG1 DNA repair	DT40 TDP1 CPT
CN(c1cccc(NC(=O)c2ccc(C(C)(C)C)cc2)c1)S(C)(=O)=O	u	21µM*	23µM*	u	u	23µM*
O=C(CSc1nnc(-c2cccs2)n1-c1ccccc1)N1CCCc2ccccc21	u	16µM*	-31%	u	u	u
CCOC(=O)Cn1nc(C)c(NC(=O)COc2ccc(Cl)cc2C)c1C	x	8.2µM*	x	x	x	9.2µM*
CN(CC(=O)Nc1ccc(F)cc1[N+](=O)[O-])C1CCS(=O)(=O)C1 (centres undefined)	4%	1%	4%	14	19%	-29%
CC(=O)c1ccc(N(C(=O)CNC(=O)c2ccco2)C(C(=O)NC2CCCC2)c2ccncc2)cc1 (centres undefined)	11%	10%	2%	-10	-6%	4%
Cc1cccc(OCc2ccc(-c3nc(C#N)c(N4CCC(C(N)=O)CC4)o3)o2)c1	x	u	x	x	x	16µM*
Cc1ccn2c(-c3csc(NCc4ccccc4)n3)c(C)nc2c1	u	15µM*	u	-21	u	u
CCOC(=O)c1ccc(NC(=O)NNS(=O)(=O)c2cc(OC)ccc2OC)cc1	3%	4%	2%	i	6%	-1%
COC(C(=O)NC(C(C)C)C(C)C)c1ccccc1 (centres undefined)	0%	1%	0%	0	1%	-6%
Cc1ccccc1CNC(=O)C1CCN(S(=O)(=O)Cc2ccccc2)CC1	x	1%	x	x	x	2%
Cc1cccc(C)c1NC(=O)CN(C)S(=O)(=O)c1ccc2[nH]c3c(c2c1)CCCC3	x	21µM*	x	x	x	u
CCCCN(CC)CCCNC(=O)c1ccc(CS(=O)(=O)c2ccccc2C)o1	8%	24%	-14%	17	4%	-4%
COC(=O)c1ccsc1NC(=O)CCS(=O)(=O)c1ccc(Cl)cc1	1%	18µM*	5%	-27	24%	u
O=C(NCc1nnc(SCc2ccc(F)cc2)n1-c1ccc(F)cc1)C12CC3CC(CC(C3)C1)C2	u	29µM*	u	u	u	15µM*
NC(=O)c1cc[n+](Cc2ccc([N+](=O)[O-])cc2)cc1	-4%	-3%	-1%	11	-5%	-7%
O=C(N/N=C/c1cc([N+](=O)[O-])ccc1O)c1cc(-c2ccccc2)nc2ccccc12	4.1µM*	5.8µM*	u	11	u	5.8µM*
CCN1CCC(O)(C#Cc2ccccc2)CC1	3%	-1%	-29%	45	9%	-2%
O=C(CSc1nncn1-c1cccnc1)Nc1cccc(C(F)(F)F)c1	-8%	u	0%	-17	3%	4%
CCCCCCN1CCN(C2CN(Cc3ccc([N+](=O)[O-])cc3)S(=O)(=O)C2)CC1 (centres undefined)	-1%	u	-13%	-10	x	u
C[C@]12C(=O)N(c3cccc(F)c3)C(=O)N1[C@@H]1c3ccccc3OC[C@@H]1[C@H]2c1ccccc1	-2%	21µM*	-2%	-19	5%	12µM*
O=S(=O)(c1cccc(NC(=S)Nc2ccc(Br)cc2Cl)c1)N1CCOCC1	-7%	29µM*	0%	27	-4%	16µM*
CC(=O)Nc1c(S(=O)(=O)c2ccccc2)c2nc3ccccc3nc2n1Cc1ccccc1	-14%	-13%	-13%	-12	-1%	-3%
COc1ccc(/C(O)=C2/C(=O)C(=O)N(CCN3CCNCC3)C2c2cccc([N+](=O)[O-])c2)cc1 (centres undefined)	2%	-2%	-5%	-6	2%	-10%
Cn1c(Cc2ccc(Cl)cc2)nnc1SCC(=O)NC1CC1	4%	1%	0%	23	-1%	2%

Screening results as filed in PubChem BioAssay.
